# Data from PubChem BioAssay (EPA / NIEHS).
# Values joined by “and” are separate entries in the source; they are usually repeats but may differ in a detail not shown here. Identical values can stand only once. Records with an inconclusive call do not appear. Some structures have more than one record in an assay (separate samples or runs), and their calls can disagree. Active and inactive are the calls of the source. How the source made its calls, unless noted: active means hit-call score of the fitted dose curve at least 0.9, where 1 is the maximum; inconclusive means response in the unintended direction; inactive means score below 0.9.
# Columns and labels:
# [1] = target: mouse Estrogen Receptor alpha (Era), Esr1 (gene 13982) (UniProt P19785); assay: NVS_NR_mERa: NovaScreen (NVS) Nuclear Receptor Binding Assay for mouse Estrogen Receptor alpha (Era) (AID 2283378);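 further: hit means loss of bound radioligand signal relative to DMSO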
# Sequence of mouse Estrogen Receptor alpha (Era), Esr1 (gene 13982) (P19785 whole entry, looked up): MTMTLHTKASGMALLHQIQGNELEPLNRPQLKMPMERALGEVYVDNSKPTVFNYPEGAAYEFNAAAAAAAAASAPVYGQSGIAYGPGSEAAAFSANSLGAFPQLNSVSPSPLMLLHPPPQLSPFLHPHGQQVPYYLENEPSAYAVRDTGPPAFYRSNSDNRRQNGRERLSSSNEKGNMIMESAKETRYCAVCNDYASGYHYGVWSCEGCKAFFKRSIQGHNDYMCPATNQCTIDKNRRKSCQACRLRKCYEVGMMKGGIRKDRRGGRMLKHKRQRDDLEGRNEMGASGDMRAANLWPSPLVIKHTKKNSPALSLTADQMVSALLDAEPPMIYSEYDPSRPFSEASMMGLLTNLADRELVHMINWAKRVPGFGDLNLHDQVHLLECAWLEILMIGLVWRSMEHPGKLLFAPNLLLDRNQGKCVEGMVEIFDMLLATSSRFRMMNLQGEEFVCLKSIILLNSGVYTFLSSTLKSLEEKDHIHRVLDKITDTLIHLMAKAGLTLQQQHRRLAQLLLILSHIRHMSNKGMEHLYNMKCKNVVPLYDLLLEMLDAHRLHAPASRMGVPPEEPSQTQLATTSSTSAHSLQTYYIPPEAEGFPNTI
# Summary of the method: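 Test chemicals competed against a specific radioligand for binding to cell-free mouse Era. Duplicate wells at 25 uM were read 18 hours later by filter-based radiodetection, with loss of signal against DMSO scored as activity.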
# [2] = target: Estrogen receptor beta (Homo sapiens) (UniProt Q92731); assay: OT_ER_ERbERb_1440: Odyssey Thera (OT) 24-hour HEK293T Protein-Complementation Assay for Estrogen Receptor-beta/-beta Homodimer (AID 2283380);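 further: scored as signal increase over DMSO baseline for both agonists and antagonists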
# Sequence of Estrogen receptor beta (Homo sapiens) (Q92731 whole entry, looked up, the tested form may be a part): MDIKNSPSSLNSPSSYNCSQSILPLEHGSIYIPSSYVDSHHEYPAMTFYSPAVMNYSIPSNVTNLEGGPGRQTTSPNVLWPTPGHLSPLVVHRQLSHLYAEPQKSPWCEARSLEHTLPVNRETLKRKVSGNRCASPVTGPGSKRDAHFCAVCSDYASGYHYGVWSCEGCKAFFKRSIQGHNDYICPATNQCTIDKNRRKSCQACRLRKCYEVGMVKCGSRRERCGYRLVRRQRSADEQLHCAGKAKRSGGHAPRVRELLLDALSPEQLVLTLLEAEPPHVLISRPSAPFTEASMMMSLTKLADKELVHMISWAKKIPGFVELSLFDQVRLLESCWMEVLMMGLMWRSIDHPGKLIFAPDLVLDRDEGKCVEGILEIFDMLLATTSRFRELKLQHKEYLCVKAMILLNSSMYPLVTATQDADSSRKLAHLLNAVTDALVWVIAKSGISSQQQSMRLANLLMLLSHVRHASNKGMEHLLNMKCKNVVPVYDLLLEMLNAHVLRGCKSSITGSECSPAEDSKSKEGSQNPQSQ
# Summary of the method: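 HEK293T cells stably expressing ER beta LBD (aa 310-547) homodimer fragment-complementation reporter, dosed 24 h. Cells formaldehyde-fixed, Draq5-stained; gain in nuclear (agonist) or nuclear plus cytoplasmic (antagonist) fluorescence versus DMSO read by laser scanning cytometry.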
# [3] = target: Estrogen receptor (Homo sapiens) (UniProt P03372); assay: OT_ERa_GFPERaERE_0120: Odyssey Thera (OT) 2-hour HeLa Transcription Induction Assay for Estrogen Receptor (AID 2283382)
# Sequence of Estrogen receptor (Homo sapiens) (P03372 whole entry, looked up): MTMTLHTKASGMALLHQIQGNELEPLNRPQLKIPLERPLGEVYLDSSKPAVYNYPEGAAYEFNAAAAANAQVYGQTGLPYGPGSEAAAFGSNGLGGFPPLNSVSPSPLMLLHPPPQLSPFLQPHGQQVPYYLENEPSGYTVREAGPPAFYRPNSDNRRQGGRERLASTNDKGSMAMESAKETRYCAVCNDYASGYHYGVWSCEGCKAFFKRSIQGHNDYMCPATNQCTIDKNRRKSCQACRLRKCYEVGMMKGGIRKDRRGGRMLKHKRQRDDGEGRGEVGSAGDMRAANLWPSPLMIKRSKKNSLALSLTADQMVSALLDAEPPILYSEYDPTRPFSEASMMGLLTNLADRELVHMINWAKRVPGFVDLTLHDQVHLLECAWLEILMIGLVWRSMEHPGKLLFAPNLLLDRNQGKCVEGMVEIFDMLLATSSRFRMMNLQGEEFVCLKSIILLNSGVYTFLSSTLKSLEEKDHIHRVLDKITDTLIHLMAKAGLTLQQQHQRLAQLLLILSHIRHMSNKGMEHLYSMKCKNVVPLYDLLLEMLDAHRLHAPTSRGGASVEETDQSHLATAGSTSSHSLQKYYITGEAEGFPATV
# Summary of the method: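 HeLa cells were dosed for 2 h, then GFP reporter induction was quantified by fluorescence microscopy with high-content image analysis. Gain of signal fitted against DMSO baseline.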
# [4] = target: Bile acid receptor (Homo sapiens) (UniProt Q96RI1); assay: OT_FXR_FXRSRC1_0480: Odyssey Thera (OT) 8-hour HEK293T Protein-Complementation Assay for Farnesoid X receptor/SRC-1 Co-activator (AID 2283383)
# Sequence of Bile acid receptor (Homo sapiens) (Q96RI1 whole entry, looked up, the tested form may be a part): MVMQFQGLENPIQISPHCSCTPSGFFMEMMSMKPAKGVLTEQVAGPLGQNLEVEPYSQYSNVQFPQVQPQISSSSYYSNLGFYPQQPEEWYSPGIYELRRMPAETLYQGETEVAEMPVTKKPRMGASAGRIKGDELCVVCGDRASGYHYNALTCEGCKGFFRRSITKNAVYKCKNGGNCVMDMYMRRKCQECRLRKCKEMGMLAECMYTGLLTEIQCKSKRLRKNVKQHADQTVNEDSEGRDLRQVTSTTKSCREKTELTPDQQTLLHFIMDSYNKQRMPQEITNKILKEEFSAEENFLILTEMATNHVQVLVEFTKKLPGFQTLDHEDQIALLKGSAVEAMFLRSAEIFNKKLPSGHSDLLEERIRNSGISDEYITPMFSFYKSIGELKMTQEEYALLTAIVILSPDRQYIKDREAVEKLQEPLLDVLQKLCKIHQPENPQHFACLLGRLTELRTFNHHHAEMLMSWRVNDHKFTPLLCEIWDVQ
# Summary of the method: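 HEK293T protein-fragment complementation assay: FXR and SRC-1 coactivator are fused to reporter fragments, and their interaction restores a fluorescent reporter. Readout was taken 8 h after dosing, with gain of signal fit relative to DMSO.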
# [5] = target: Bile acid receptor (Homo sapiens) (UniProt Q96RI1); assay: OT_FXR_FXRSRC1_1440: Odyssey Thera (OT) 24-hour HEK293T Protein-Complementation Assay for Farnesoid X receptor/SRC-1 Co-activator (AID 2283384)
# Summary of the method: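 HEK293T cells, 24 h after chemical dosing. FXR–SRC-1 coactivator interaction read as fluorescence from protein-fragment complementation of a split reporter. Gain of signal fitted against DMSO baseline.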
# [6] = target: Retinoic acid receptor RXR-alpha (Homo sapiens) (UniProt P19793); assay: OT_NURR1_NURR1RXRa_0480: Odyssey Thera (OT) 8-hour HEK293T Protein Complementation Assay for Nurr1/retinoid X receptor (RXR) (AID 2283385)
# Sequence of Retinoic acid receptor RXR-alpha (Homo sapiens) (P19793 whole entry, looked up, the tested form may be a part): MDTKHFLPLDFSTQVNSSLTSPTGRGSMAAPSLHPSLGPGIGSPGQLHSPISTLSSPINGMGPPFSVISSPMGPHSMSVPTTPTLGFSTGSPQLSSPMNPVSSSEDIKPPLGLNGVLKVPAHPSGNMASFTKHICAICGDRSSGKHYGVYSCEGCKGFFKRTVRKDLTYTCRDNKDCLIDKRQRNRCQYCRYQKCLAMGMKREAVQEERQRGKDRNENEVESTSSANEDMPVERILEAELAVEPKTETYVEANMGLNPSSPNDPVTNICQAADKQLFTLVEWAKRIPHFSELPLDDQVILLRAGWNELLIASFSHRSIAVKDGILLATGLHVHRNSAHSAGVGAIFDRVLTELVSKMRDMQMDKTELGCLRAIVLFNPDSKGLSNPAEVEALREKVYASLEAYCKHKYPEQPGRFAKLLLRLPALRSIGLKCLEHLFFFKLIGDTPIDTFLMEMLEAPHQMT
# Summary of the method: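 HEK293T cells expressing Nurr1 and RXRα fused to reporter fragments (protein-fragment complementation); fluorescence measured 8 h after dosing. Gain of signal fitted relative to DMSO.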
# [7] = target: human Norepinephrine Transporter (NET), SLC6A2 (gene 6530) (UniProt P23975); assay: NVS_TR_hNET: NovaScreen (NVS) Transporter Assay for human Norepinephrine Transporter (NET) (AID 2283377);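 on AC50: displacement of radioligand from human NET seen as loss of scintillation signal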
# Sequence of human Norepinephrine Transporter (NET), SLC6A2 (gene 6530) (P23975 whole entry, looked up): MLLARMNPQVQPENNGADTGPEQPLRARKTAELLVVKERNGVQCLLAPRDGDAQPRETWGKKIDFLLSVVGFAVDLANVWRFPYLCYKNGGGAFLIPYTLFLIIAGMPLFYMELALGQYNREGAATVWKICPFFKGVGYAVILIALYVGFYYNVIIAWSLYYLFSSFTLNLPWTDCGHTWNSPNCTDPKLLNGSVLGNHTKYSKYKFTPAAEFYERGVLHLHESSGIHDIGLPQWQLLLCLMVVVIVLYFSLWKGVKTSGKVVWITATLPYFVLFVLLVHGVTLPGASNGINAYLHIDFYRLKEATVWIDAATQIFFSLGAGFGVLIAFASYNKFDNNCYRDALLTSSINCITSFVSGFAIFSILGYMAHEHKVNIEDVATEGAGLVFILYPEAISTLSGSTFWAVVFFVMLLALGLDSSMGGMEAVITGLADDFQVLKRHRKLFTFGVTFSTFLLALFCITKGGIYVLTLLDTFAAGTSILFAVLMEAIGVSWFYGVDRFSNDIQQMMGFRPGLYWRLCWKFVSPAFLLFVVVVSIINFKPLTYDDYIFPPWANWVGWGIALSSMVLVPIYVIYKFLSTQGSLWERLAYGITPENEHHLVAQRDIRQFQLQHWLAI
# Summary of the method: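 Cell-free radioligand binding using CHO-derived membrane protein expressing human NET, read by filter scintillation counting 1 h after dosing; loss of signal vs DMSO. Initial duplicate screen at 25 uM, actives retested in concentration series.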
# [8] = target: Estrogen receptor (Homo sapiens) (UniProt P03372); assay: OT_ERa_GFPERaERE_0480: Odyssey Thera (OT) 8-hour HeLa Transcription Induction Assay for Estrogen Receptor (AID 2283381; active means hit-call score of the fitted dose curve at least 0.9, where 1 is the maximum; inactive means score below 0.9)
# Summary of the method: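 HeLa cells expressing GFP reporter under estrogen response element, imaged 8 h after dosing. GFP induction quantified by high-content fluorescence microscopy image analysis; gain of signal fitted versus DMSO.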
# [9] = target: Norway rat Vesicular Monoamine Transporter (VMAT2), neurotransmitter transporter, Slc18a2 (gene 25549) (UniProt Q01827); assay: NVS_TR_rVMAT2: NovaScreen (NVS) Transporter Assay for Norway rat Vesicular Monoamine Transporter (VMAT2), neurotransmitter transporter (AID 2283376);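 further: actives lower the bound radioligand signal below the DMSO level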
# Sequence of Norway rat Vesicular Monoamine Transporter (VMAT2), neurotransmitter transporter, Slc18a2 (gene 25549) (Q01827 whole entry, looked up): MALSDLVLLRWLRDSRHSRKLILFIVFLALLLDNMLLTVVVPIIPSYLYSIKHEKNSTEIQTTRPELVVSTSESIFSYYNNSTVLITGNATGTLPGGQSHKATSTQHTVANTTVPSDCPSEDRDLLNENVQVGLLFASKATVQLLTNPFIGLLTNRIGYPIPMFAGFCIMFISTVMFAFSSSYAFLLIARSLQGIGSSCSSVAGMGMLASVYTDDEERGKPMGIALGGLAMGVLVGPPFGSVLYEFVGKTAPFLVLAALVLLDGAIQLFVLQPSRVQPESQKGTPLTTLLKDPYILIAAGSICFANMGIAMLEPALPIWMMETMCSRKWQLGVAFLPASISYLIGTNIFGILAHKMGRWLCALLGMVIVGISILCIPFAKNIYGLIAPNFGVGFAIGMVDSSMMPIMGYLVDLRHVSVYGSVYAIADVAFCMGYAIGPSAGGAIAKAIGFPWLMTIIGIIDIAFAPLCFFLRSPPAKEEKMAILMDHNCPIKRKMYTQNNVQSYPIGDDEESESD
# Summary of the method: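 Radioligand displacement binding on rat forebrain tissue preparation, filter-based scintillation read-out 1 hour after dosing. Primary screen in duplicate at 25 uM, then concentration series for actives; loss of signal versus DMSO.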
# [10] = target: Agonist Androgen Response Element (ARE), AR (gene 367) (UniProt P10275); assay: OT_AR_ARELUC_AG_1440: Odyssey Thera (OT) 24-hour CHO-K1 Luciferase Assay for Agonist Androgen Response Element (ARE) (AID 2283379)
# Sequence of Agonist Androgen Response Element (ARE), AR (gene 367) (P10275 whole entry, looked up): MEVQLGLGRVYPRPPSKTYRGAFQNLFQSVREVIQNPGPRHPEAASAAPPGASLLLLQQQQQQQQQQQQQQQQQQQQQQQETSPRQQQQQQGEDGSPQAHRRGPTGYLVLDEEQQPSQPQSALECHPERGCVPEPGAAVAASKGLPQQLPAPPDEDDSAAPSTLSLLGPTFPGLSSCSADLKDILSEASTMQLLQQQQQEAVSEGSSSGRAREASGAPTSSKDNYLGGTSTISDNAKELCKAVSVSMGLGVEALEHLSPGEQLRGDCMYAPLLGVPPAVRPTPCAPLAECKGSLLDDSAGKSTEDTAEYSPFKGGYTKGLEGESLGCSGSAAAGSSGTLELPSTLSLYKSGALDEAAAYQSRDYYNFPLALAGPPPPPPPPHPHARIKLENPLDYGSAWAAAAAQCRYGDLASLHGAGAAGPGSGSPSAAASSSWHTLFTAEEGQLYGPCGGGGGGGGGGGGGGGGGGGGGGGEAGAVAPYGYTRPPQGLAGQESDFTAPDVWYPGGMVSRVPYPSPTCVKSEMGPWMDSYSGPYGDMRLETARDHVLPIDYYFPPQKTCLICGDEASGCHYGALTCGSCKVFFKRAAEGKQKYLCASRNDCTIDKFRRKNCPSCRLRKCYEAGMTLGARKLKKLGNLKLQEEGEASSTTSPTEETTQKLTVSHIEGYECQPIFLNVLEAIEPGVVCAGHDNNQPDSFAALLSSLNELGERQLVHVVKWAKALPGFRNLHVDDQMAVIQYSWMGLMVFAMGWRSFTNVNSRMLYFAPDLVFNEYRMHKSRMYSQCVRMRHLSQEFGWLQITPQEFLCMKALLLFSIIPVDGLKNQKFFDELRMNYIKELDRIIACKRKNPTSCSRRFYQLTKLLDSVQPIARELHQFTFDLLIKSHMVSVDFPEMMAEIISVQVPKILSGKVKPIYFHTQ
# Summary of the method: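 CHO-K1 cells carrying an ARE-driven luciferase reporter were exposed to compounds for 24 h. Luminescence was then read after adding a D-luciferin/ATP mix, and activity was scored as a gain in signal over DMSO vehicle.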
structure (smiles),measurement,setting,value
Cc1cc(O)ccc1Cl,outcome,[1],inactive
same,AC50,[2],52.5 µM (active)
same,outcome,[3],inactive
same,outcome,[4],inactive
same,AC50,[5],34.7 µM (active)
same,outcome,[6],inactive
CC#Cc1cc(C)nc(Nc2ccccc2)n1,outcome,[7],inactive
same,outcome,[2],inactive
same,outcome,[8],inactive
same,outcome,[3],inactive
same,outcome,[6],inactive
CC(C)(c1ccccc1)c1ccc(O)cc1,AC50,[7],15.5 µM (active)
same,AC50,[1],2.98 µM (active) and 11 µM (active)
same,outcome,[1],inactive
same,AC50,[2],2 µM (active) and 11.9 µM (active) and 2.17 µM (active)
same,AC50,[8],770 nM (active) and 897 nM (active) and 861 nM (active)
same,AC50,[3],633 nM (active) and 791 nM (active) and 967 nM (active)
C[C@]12CCC(=O)C=C1CC[C@@H]1[C@@H]2CC[C@@]2(C)[C@H]1CC[C@]2(C)O,outcome,[1],inactive
same,outcome,[8],inactive
same,outcome,[3],inactive
same,AC50,[4],16.1 µM (active) and 16.7 µM (active) and 11.7 µM (active)
same,outcome,[4],inactive
same,AC50,[5],23.5 µM (active) and 27.9 µM (active) and 33.2 µM (active)
same,outcome,[5],inactive
same,outcome,[6],inactive
CCCCCCOC(=O)c1ccccc1C(=O)OCCCCCC,outcome,[1],inactive
same,outcome,[8],inactive
same,outcome,[3],inactive
same,outcome,[6],inactive
ClC(Cl)=C(c1ccc(Cl)cc1)c1ccc(Cl)cc1,outcome,[9],inactive
same,outcome,[1],inactive
same,AC50,[3],11.8 µM (active)
same,outcome,[3],inactive
same,AC50,[4],85 µM (active) and 83.5 µM (active) and 85.1 µM (active)
same,AC50,[5],93 µM (active) and 84.9 µM (active) and 88.2 µM (active)
same,AC50,[6],78.3 µM (active) [middle of 4 runs]
Oc1ccc(C(c2ccc(O)cc2)(C(F)(F)F)C(F)(F)F)cc1,AC50,[9],7.78 µM (active)
same,AC50,[7],16.1 µM (active)
same,outcome,[6],inactive
CCCCCCCCOC(=O)c1ccccc1C(=O)OCCCCCCCC,outcome,[1],inactive
same,outcome,[2],inactive
same,outcome,[3],inactive
same,outcome,[4],inactive
same,outcome,[5],inactive
same,outcome,[6],inactive
ClC1=C(Cl)[C@]2(Cl)[C@@H]3[C@H]4C[C@H]([C@@H]5O[C@H]45)[C@@H]3[C@@]1(Cl)C2(Cl)Cl,outcome,[1],inactive
same,outcome,[8],inactive
same,outcome,[6],inactive
O=C(O)C(F)(F)C(F)(F)C(F)(F)C(F)(F)C(F)(F)C(F)(F)C(F)(F)C(F)(F)C(F)(F)F,AC50,[7],25 µM (active)
same,outcome,[1],inactive
same,outcome,[3],inactive
same,outcome,[6],inactive
CCCN(CCC)N=O,outcome,[1],inactive
same,outcome,[2],inactive
same,outcome,[3],inactive
same,outcome,[6],inactive
c1ccc(-c2ccccc2)cc1,outcome,[7],inactive
same,outcome,[2],inactive
same,outcome,[3],inactive
same,outcome,[4],inactive
CC1=C2C[C@H]3[C@@H](CC=C4C[C@@H](O)CC[C@@]43C)[C@@H]2CC[C@]12O[C@@H]1C[C@H](C)CN[C@H]1[C@H]2C,outcome,[9],inactive
same,outcome,[10],inactive
same,outcome,[3],inactive
same,outcome,[4],inactive
same,outcome,[5],inactive
same,outcome,[6],inactive
Oc1ccc(Cl)cc1Cl,AC50,[7],9.75 µM (active)
same,outcome,[1],inactive
same,outcome,[2],inactive
same,outcome,[3],inactive
same,outcome,[4],inactive
same,outcome,[5],inactive
same,outcome,[6],inactive
Clc1ccc(C(c2ccccc2Cl)C(Cl)(Cl)Cl)cc1 (configuration not stated),AC50,[1],51.7 nM (active)
same,outcome,[1],inactive
same,AC50,[2],2.14 µM (active) and 2.1 µM (active) and 2.35 µM (active)
same,AC50,[6],54.9 µM (active) and 58.4 µM (active) and 63.9 µM (active)
CCC(C)(c1ccc(O)cc1)c1ccc(O)cc1,AC50,[9],5.28 µM (active)
same,AC50,[7],8.33 µM (active)
same,AC50,[3],213 nM (active) [middle of 5 runs]
same,AC50,[4],12.1 µM (active)
same,outcome,[4],inactive
same,AC50,[5],30.2 µM (active) and 32.2 µM (active)
same,outcome,[5],inactive
same,AC50,[6],30.8 µM (active) and 67 µM (active) and 68.3 µM (active)
same,outcome,[6],inactive
Nc1ccc(-c2ccc(N)cc2)cc1,AC50,[7],11.8 µM (active)
same,outcome,[2],inactive
same,outcome,[8],inactive
same,outcome,[3],inactive
same,outcome,[6],inactive
CCOCCOC(C)=O,outcome,[1],inactive
